Bioassay records as filed in PubChem BioAssay.
Vaccinia mCherry: inhibitors of vaccinia virus infection (mCherry reporter signal); Vaccinia virus mCherry reporter infection, fluorescence; Potency, µM (highest dose often 36.5 µM), for the others: at the top dose activity change, negative = inhibition, actives largely listed as inhibitors; 310,000 compounds, 0.63% hits; calls by dose curve; tested in A549 cells; note: nearly all actives have a fitted effect of over 35% in size
Pf growth 48h: P. falciparum growth inhibition at 48 hours (one generation) | AID 504832 | Potency, µM (titrated, usually from 28.7 µM), for inactives: top-dose activity change, negative = inhibition, most hits filed as inhibitors | 310,000 compounds, 5.9% hits | P. falciparum luciferase growth in erythrocytes, 48 h
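First compound was added to culture medium, then infected red cells at 0.1% parasitemia and 2% hematocrit (final). After incubation at 37 C under 5% CO2, luciferase detection reagent was dispensed and light output recorded.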
VACV Venus inh: inhibitors of vaccinia virus (Venus reporter); Vaccinia virus Venus reporter expression, fluorescence; Potency, µM (series often up to 36.5 µM), inactives show at the highest dose activity change, negative = inhibition, actives largely listed as inhibitors; 330,000 compounds, 0.46% hits; AID 720580; calls by dose curve; tested in A549 cells; note: nearly all actives have a fitted effect of over 30% in size
Pf growth 96h: P. falciparum growth inhibition at 96 hours. AID 504834. Potency, µM (highest dose often 28.7 µM), without a hit: top-dose activity change, negative = inhibition, hits mostly inhibitors. 320,000 compounds, 6.9% hits. P. falciparum luciferase reporter growth, 96 h
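Delayed-death screen, second-generation endpoint: infected erythrocytes, 2% hematocrit, 0.05% parasitemia final; 96 hours at 37 C, 5% CO2; luciferase detection reagent; luminescence decrease equals reduced growth.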
AMA1-RON2 inh: inhibitors of Plasmodium falciparum AMA1-RON2 interaction; AlphaScreen AMA1-biotinylated RON2 peptide binding; 360,000 compounds, 0.2% hits; Potency, µM (doses to about 58.2 µM), without a hit: top-dose activity change, negative = inhibition, hits mostly inhibitors; AID 720542;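 note: 0% = vehicle wells and -100% = peptide control; nearly all actives have a fitted effect of over 45% in size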
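AMA1 (3D7) with his tag at 25 nM final met compounds first, then biotinylated RON2 peptide at 25 nM; detection used donor plus acceptor beads, 10 µg/mL apiece, read by AlphaScreen after 30 min at room temperature.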
Starred values were filed as active, the others as inactive; [ ] = remark or other dose. Shown are actives, neighbours in structure and some others; about 8.7% of the full set was active somewhere. Unless noted, calls come from the whole dose curve; as a rule, active = well fitted curve in the direction sought with a large enough effect; inconclusive = small, poorly fitted or top-dose-only effect, or another doubt; inactive = no such curve, though single readings can be large; an effect the other way counts as inactive or inconclusive. Unless noted, % is set by controls: 0 for no effect and ±100 for the full control effect; potency is the fitted concentration of half-maximal effect.

Cc1cc(C)c2c(CC(=O)Nc3ccc(S(=O)(=O)Nc4nc(C)cc(C)n4)cc3)coc2c1 was read as Vaccinia mCherry -9% and VACV Venus inh -15%.
`CCOc1cc(-c2ccc(OC(=O)c3ccccc3F)cc2)cc(=O)c2c(C)oc(C)c12` gave Vaccinia mCherry -4% and VACV Venus inh -8%.
For COc1cccc(-c2nnn(C/C(N)=N/O)n2)c1 the results were Vaccinia mCherry -4%, Pf growth 48h 58%, VACV Venus inh -1%, Pf growth 96h 2.3µM* and AMA1-RON2 inh 19%.
CCC(=O)C1=C(c2ccc(OC)c(OC)c2)N(C(=O)CC)n2c(CC)nnc2S1 was read as Vaccinia mCherry 1%[7.34 µM] and VACV Venus inh 1%[7.34 µM].
Screening NC(=S)N/N=C/c1cccc(Br)c1 returned Vaccinia mCherry inconclusive, Pf growth 48h -4%, VACV Venus inh 0.89µM*, Pf growth 96h inconclusive and AMA1-RON2 inh 56%.
COc1ccc(NC(=O)CN(C)C(=O)COc2ccccc2Cc2ccccc2)cc1 was read as Pf growth 48h 9.3µM*, Pf growth 96h inconclusive and AMA1-RON2 inh -9%.
C[C@H](CN1c2ccccc2Sc2cccnc21)N(C)C was read as Pf growth 48h inconclusive and Pf growth 96h 6µM*.
Screening O=C(NCc1cccnc1)c1ccc2c(c1)C(=O)N(Cc1ccccc1)C2=O returned Vaccinia mCherry -11%, Pf growth 48h 16%, VACV Venus inh -13%, Pf growth 96h 4.1µM* and AMA1-RON2 inh -16%.
For Cc1cc(NC(=O)c2cc3n(n2)C(C(F)(F)F)CC(c2ccco2)N3)no1 (stereo unspecified) the results were Vaccinia mCherry -17%, VACV Venus inh -20%, Pf growth 96h 10µM* and AMA1-RON2 inh -2%.
For O=C1c2ccccc2OC2(C=Cc3ccccc3O2)N1Cc1ccccc1 (stereo unspecified) the results were VACV Venus inh -25%, Pf growth 96h 4.1µM* and AMA1-RON2 inh -4%.
`CCc1ccc2nc(N(CCCN(C)C)C(=O)c3ccc(C(=O)c4ccccc4)cc3)sc2c1` gave Vaccinia mCherry -24%, Pf growth 48h inconclusive, VACV Venus inh -13%, Pf growth 96h 15µM* and AMA1-RON2 inh inconclusive.
For Cc1cc(C)c(C)c(OCCN2CC(C)OC(C)C2)c1 (stereo unspecified) the results were Pf growth 48h 69%, Pf growth 96h 0% and AMA1-RON2 inh 28µM*.
O=C(Cn1c(NCCCO)nc2ccccc21)c1ccc(Cl)cc1Cl was read as Vaccinia mCherry -29%, Pf growth 48h 1.7µM*, VACV Venus inh -17%, Pf growth 96h 9.3µM* and AMA1-RON2 inh 0%.
For CCOC(=O)c1ccc(NC(=O)CSc2nc3ccccc3c(=O)n2CCNC(C)=O)cc1 the results were Vaccinia mCherry -5% and VACV Venus inh -5%.
CN(C)C(=O)c1ccc(-c2nc(Nc3ccc(F)cc3)c3ccccc3n2)cc1 was read as Vaccinia mCherry inactive and VACV Venus inh -12%.
Screening Cc1c(Cl)c(=O)oc2cc(OP(=O)(OCCCl)OCCCl)ccc12 returned Pf growth 48h 13µM* and Pf growth 96h inconclusive.
`Cc1ccc(C(=O)Cn2c(=N)n(CCN3CCOCC3)c3ccccc32)cc1` gave Vaccinia mCherry inconclusive, Pf growth 48h 9.3µM*, VACV Venus inh -16%, Pf growth 96h inconclusive and AMA1-RON2 inh 31%.
CCc1ccc(N2CCn3c2nc2c3c(=O)n(C/C=C/c3ccccc3)c(=O)n2C)cc1 was read as Vaccinia mCherry -14% and VACV Venus inh -11%.
Screening COc1ccc(NC(C)=O)cc1NC(=O)c1cccc(S(=O)(=O)N2CCN(Cc3ccccc3)CC2)c1 returned Vaccinia mCherry -20%, Pf growth 48h inconclusive, VACV Venus inh -7%, Pf growth 96h 3.7µM* and AMA1-RON2 inh -5%.
